Data: the supplement of paper PMC11732987, “Enantioselective OTUD7B fragment discovery through chemoproteomics screening and high-throughput optimisation” (Communications Chemistry, 2025)

How the values were obtained:
Assay in all cases: log2 ratio of Biotin-Ahx-Ub-VS probe labelling (fragment/DMSO); higher = less target engagement (more negative = stronger competition), active = hit call of the paper (q ≤ 0.05, log2 ratio ≤ -1)
Details in all cases: compound concentration: 200 uM; treatment time: 3 h
USP42 = molecular target: T1, USP42 (UniProt Q9H9J4)
T1 sequence (whole entry): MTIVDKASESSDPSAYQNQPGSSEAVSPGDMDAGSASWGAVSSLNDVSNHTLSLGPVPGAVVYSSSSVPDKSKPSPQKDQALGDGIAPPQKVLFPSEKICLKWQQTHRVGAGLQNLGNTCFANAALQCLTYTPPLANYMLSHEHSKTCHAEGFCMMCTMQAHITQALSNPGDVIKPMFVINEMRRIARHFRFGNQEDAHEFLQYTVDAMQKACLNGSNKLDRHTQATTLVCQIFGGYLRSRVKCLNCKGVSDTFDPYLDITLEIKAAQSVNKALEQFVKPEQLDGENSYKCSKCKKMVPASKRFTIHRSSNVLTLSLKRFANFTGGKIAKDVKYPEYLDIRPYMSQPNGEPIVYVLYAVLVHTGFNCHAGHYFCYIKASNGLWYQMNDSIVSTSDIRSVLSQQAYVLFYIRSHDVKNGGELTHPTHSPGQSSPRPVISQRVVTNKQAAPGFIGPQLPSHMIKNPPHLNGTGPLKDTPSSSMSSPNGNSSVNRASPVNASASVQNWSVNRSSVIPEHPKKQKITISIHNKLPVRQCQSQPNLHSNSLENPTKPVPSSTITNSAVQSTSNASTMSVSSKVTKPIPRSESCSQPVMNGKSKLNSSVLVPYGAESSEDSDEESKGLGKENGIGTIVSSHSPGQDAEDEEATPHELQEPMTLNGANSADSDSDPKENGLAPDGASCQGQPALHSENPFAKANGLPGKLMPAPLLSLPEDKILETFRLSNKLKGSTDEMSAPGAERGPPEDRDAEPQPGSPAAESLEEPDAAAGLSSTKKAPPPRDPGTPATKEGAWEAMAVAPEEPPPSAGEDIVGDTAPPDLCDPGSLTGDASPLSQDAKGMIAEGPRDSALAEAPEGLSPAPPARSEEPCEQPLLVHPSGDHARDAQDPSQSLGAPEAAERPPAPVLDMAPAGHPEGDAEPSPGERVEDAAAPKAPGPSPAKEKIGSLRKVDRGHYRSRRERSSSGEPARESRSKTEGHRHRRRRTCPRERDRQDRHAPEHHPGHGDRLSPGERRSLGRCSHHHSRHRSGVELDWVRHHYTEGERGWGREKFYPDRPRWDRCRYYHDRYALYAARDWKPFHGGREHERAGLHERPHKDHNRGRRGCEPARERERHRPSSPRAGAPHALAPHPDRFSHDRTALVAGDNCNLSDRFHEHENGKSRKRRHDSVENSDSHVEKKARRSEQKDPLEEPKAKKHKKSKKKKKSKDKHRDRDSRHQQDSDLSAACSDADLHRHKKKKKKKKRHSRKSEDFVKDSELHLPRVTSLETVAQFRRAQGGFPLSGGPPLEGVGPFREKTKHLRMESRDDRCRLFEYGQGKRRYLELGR
How it was run: (§1)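 Labelled DUBs from HEK293T lysate were NeutrAvidin-enriched, digested with LysC and trypsin, and run by diaPASEF LC-MS/MS. Before that, each 495 µg sample in Tris/CHAPS/IGEPAL buffer with protease inhibitors was treated in triplicate with fragment at 200 µM or vehicle for 3 h, then with Biotin-Ahx-Ub-VS at 0.5 µM final for 1 h. Values are average log2 ratios of fragment over vehicle by unpaired t-test, based on global-median-normalised Spectronaut label-free quantities from proteins with ≥2 unique peptides.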

USP46 = USP46 (UniProt P62068)
USP46, sequence (P62068 whole entry): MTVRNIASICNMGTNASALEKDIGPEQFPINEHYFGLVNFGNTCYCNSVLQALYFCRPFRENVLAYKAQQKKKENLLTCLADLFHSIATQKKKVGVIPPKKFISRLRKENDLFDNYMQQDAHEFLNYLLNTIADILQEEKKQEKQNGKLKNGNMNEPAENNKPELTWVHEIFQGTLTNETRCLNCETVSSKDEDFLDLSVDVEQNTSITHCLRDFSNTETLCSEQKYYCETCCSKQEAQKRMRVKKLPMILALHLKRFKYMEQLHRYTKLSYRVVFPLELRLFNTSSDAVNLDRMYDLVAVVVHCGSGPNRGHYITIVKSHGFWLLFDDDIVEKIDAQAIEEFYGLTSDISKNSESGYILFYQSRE
How it was run: as §1

USP47 = molecular target: T2, USP47 (UniProt Q96K76)
T2 sequence (whole entry): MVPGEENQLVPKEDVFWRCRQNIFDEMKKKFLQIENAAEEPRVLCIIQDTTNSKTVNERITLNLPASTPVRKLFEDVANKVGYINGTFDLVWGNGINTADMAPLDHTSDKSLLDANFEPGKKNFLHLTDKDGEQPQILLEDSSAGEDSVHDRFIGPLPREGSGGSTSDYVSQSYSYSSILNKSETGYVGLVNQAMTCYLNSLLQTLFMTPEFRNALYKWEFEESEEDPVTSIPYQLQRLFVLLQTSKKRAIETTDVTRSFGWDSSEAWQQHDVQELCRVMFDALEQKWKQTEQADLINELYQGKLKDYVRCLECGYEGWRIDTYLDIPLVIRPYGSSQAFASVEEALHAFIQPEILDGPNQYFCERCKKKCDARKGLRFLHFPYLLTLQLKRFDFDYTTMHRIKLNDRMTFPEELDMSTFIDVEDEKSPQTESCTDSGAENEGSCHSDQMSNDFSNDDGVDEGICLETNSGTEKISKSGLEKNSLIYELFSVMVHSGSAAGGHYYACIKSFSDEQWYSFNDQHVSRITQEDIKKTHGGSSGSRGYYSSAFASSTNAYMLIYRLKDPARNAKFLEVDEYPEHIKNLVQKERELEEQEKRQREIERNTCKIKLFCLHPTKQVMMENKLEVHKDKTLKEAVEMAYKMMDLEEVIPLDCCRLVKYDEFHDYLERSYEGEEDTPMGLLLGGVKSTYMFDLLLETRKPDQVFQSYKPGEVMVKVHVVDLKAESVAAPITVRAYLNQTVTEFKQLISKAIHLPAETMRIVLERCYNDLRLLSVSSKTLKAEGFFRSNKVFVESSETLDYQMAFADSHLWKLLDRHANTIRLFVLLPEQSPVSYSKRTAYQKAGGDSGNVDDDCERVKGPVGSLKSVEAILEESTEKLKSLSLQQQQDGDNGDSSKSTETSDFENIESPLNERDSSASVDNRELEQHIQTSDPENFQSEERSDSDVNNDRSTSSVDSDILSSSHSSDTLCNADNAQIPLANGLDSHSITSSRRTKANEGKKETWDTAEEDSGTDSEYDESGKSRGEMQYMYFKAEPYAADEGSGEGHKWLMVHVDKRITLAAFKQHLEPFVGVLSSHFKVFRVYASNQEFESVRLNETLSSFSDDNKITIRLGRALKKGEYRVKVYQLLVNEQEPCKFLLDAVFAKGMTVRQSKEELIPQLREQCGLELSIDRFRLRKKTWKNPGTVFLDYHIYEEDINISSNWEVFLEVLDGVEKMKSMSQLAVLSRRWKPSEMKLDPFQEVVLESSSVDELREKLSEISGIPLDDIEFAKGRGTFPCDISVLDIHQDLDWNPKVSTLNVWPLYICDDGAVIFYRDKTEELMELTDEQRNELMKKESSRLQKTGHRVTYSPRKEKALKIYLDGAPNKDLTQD
How it was run: as §1

USP48 = molecular target: T3, USP48 (UniProt Q86UV5)
T3 sequence (whole entry): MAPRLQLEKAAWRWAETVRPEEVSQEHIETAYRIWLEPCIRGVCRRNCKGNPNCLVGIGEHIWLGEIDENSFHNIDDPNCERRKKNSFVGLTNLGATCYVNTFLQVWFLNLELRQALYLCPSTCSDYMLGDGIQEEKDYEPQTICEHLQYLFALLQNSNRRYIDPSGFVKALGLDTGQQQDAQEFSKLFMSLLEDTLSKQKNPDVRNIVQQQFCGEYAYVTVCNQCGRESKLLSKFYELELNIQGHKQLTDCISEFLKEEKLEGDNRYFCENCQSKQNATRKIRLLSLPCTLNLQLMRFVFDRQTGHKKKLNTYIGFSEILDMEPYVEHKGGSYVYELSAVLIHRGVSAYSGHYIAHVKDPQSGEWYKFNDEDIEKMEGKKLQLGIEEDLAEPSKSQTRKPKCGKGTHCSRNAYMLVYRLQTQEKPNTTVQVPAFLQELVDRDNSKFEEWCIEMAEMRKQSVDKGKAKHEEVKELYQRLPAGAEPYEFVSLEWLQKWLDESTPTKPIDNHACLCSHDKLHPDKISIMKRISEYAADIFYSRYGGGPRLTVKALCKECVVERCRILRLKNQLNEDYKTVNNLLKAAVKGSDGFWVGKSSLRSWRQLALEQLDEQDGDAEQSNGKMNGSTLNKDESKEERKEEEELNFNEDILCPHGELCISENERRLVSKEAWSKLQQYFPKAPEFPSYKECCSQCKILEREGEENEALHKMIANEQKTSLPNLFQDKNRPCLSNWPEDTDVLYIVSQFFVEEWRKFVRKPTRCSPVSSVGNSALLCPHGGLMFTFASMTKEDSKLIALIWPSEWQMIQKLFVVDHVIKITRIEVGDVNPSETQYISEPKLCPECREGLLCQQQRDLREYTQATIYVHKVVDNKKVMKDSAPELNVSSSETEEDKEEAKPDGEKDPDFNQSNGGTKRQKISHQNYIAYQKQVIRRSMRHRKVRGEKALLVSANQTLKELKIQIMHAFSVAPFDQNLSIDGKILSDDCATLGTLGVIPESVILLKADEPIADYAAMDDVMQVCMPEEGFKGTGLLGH
How it was run: as §1

USP5 = molecular target: T4, USP5 (UniProt P45974)
T4 sequence (whole entry): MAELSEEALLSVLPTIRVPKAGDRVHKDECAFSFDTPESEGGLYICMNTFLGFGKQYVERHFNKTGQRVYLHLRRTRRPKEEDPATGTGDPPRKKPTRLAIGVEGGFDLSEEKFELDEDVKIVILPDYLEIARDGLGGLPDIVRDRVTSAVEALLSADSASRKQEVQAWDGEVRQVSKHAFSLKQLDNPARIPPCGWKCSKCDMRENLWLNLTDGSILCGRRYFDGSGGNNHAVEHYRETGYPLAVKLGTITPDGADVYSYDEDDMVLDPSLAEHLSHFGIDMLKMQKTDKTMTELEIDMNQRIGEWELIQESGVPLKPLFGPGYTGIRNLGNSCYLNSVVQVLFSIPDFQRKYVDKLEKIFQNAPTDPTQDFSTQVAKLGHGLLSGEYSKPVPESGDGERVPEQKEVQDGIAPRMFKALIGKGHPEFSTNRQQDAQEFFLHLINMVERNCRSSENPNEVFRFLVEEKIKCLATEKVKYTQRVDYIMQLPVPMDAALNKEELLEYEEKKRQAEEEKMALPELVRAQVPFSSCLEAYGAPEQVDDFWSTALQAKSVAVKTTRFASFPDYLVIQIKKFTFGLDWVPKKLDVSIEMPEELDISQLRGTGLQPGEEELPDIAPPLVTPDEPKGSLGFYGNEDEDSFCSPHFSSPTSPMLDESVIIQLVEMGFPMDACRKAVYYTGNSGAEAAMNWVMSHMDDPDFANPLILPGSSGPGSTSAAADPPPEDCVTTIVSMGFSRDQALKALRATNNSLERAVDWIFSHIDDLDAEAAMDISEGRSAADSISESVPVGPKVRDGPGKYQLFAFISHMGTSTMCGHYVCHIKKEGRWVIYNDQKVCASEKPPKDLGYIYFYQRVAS
How it was run: as §1

USP54 = USP54 (UniProt Q70EL1)
USP54, sequence (Q70EL1 whole entry): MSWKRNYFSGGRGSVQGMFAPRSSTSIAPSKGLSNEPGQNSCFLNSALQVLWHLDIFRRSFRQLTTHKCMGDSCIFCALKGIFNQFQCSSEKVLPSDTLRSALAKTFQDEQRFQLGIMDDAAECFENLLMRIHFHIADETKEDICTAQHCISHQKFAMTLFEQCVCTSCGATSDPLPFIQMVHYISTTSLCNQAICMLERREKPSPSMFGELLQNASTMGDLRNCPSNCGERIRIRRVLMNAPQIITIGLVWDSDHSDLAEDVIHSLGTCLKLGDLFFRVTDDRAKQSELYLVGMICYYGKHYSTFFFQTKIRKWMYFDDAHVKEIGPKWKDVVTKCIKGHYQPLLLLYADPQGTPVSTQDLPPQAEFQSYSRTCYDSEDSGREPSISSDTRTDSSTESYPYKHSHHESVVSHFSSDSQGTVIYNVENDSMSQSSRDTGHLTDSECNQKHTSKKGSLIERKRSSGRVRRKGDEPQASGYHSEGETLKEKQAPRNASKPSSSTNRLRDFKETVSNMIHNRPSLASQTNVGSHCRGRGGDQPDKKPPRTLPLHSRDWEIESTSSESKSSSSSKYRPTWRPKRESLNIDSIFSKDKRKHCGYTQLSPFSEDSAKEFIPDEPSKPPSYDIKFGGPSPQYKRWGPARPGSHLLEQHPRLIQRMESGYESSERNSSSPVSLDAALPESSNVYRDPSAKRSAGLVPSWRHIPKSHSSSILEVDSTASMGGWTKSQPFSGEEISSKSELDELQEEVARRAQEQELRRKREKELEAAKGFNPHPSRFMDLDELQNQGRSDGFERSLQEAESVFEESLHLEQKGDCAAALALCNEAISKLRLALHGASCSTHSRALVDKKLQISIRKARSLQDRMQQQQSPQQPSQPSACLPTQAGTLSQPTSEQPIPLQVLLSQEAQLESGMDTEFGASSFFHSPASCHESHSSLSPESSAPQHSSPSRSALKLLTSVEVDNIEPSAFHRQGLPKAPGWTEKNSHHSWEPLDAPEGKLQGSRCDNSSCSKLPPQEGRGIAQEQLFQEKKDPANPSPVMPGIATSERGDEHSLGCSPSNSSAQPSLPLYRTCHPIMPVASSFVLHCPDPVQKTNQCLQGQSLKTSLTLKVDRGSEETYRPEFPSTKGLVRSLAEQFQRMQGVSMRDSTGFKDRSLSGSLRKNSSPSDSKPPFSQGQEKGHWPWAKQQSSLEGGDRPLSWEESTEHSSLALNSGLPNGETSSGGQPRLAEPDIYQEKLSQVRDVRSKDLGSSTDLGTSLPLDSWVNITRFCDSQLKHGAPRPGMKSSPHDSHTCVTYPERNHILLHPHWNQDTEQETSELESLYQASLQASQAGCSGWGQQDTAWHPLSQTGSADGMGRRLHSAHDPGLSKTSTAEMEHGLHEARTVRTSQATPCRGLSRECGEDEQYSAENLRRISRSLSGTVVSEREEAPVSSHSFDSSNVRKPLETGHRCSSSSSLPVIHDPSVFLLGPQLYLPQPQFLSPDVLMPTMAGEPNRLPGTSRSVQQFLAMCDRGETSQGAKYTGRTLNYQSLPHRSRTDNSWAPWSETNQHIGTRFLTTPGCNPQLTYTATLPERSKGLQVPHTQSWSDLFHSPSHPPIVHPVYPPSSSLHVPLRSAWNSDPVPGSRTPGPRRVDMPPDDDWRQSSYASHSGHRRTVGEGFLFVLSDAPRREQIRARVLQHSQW
How it was run: as §1

USP7 = USP7 (UniProt Q93009)
How it was run: as §1

USP8 = molecular target: T5, USP8 (UniProt P40818)
T5 sequence (whole entry): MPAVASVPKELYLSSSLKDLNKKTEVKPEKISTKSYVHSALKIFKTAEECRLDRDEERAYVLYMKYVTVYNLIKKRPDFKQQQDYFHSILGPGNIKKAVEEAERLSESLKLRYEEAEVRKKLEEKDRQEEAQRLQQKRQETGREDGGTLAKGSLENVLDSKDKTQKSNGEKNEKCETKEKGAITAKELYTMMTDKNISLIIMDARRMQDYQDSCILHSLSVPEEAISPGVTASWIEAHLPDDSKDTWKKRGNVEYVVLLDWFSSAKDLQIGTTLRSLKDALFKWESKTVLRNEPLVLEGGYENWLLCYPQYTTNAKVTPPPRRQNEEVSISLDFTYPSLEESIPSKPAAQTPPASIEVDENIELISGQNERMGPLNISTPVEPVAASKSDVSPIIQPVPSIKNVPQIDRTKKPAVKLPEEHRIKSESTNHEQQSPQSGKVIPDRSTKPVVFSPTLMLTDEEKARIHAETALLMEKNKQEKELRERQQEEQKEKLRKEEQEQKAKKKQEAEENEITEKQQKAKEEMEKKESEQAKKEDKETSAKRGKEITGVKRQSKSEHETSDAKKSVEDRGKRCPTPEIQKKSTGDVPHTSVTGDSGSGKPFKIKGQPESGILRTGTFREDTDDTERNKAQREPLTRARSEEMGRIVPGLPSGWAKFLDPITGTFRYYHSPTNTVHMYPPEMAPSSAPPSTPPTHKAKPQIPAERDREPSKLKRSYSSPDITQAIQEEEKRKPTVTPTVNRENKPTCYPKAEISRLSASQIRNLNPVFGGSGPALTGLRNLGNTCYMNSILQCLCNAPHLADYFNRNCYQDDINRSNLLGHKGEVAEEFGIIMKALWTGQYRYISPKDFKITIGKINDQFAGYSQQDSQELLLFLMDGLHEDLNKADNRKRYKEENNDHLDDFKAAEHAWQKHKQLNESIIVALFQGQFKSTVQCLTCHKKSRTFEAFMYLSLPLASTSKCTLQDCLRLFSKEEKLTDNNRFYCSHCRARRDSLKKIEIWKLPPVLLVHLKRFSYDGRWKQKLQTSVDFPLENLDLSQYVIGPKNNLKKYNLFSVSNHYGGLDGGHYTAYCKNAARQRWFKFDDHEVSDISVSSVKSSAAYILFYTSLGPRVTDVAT
How it was run: as §1

USP9X = USP9X (UniProt Q93008)
USP9X, sequence (Q93008 whole entry): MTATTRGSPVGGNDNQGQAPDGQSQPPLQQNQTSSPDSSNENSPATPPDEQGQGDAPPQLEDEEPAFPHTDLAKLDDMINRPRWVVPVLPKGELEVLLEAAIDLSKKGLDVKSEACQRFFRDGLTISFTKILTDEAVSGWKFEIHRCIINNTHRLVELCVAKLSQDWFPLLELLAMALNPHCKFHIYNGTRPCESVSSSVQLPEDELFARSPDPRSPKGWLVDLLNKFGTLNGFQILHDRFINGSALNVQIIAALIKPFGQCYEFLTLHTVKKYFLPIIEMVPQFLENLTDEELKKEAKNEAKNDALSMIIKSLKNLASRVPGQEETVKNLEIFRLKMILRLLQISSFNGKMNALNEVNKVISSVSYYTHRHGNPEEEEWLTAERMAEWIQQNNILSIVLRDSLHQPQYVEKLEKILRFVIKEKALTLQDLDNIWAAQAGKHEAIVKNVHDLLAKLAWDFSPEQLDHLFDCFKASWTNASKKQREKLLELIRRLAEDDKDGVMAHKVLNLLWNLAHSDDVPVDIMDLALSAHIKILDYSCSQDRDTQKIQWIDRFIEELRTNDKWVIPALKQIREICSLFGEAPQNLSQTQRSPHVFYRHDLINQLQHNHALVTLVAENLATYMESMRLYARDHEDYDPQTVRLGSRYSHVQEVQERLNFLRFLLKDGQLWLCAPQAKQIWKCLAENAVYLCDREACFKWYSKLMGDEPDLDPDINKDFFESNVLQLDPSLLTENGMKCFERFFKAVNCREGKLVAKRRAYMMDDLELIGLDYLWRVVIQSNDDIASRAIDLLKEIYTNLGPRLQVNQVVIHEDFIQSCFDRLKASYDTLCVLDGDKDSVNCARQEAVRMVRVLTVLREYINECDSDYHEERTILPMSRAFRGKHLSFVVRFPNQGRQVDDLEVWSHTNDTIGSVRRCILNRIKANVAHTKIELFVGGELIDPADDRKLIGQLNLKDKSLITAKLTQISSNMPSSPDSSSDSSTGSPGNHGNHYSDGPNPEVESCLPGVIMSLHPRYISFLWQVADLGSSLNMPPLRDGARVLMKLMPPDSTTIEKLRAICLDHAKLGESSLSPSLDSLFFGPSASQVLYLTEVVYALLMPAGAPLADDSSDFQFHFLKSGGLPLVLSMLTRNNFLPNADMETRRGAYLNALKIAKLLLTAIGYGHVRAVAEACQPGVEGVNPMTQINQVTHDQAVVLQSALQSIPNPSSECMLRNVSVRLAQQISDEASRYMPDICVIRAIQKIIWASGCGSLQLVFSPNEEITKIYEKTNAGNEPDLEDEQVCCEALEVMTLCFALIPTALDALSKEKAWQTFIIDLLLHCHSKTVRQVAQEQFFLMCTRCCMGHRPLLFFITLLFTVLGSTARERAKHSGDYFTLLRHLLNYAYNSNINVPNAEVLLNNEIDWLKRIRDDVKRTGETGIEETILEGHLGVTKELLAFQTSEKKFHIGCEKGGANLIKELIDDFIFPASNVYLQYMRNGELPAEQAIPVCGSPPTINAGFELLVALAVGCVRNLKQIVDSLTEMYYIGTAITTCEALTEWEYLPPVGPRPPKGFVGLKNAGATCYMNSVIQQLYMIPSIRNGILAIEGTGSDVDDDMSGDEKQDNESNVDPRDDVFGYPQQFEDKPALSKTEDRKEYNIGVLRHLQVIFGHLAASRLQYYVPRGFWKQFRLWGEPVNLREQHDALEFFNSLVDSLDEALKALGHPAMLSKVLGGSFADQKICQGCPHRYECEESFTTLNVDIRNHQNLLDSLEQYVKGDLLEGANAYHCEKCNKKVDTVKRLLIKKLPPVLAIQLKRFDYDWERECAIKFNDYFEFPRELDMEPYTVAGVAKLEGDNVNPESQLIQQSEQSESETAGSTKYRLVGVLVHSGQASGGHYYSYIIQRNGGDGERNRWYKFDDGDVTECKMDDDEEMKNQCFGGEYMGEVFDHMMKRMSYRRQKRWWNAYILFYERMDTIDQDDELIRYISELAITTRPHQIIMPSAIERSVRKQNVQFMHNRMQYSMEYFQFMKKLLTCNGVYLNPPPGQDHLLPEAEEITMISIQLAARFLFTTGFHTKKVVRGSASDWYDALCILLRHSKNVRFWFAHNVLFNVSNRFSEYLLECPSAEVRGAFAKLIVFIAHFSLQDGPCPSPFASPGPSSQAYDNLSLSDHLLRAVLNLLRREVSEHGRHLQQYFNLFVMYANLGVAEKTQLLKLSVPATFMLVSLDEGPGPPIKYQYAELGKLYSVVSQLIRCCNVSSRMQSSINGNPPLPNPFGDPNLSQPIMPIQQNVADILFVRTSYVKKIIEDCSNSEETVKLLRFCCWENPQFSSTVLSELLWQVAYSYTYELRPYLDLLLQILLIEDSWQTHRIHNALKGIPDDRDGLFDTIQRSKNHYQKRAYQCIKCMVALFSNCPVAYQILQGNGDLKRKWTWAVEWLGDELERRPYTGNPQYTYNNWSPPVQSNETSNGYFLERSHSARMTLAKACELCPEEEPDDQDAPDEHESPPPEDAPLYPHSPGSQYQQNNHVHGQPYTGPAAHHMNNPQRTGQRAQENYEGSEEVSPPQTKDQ
How it was run: as §1

UniProt O00487 = molecular target: UniProt O00487
UniProt O00487, sequence (O00487 whole entry): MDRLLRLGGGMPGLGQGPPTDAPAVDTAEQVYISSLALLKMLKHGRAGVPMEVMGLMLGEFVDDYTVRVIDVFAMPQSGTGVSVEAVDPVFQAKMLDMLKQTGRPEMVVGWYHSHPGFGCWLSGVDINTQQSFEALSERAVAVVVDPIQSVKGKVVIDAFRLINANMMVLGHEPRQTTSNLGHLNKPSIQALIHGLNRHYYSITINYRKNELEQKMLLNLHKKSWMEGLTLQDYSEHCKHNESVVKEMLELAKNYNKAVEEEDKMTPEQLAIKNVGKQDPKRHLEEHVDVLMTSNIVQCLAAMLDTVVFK
How it was run: as §1

Measured: log2 ratio of Biotin-Ahx-Ub-VS probe labelling

O=C(CCl)NCc1ccc(N2CCOCC2)c(F)c1
inactive: USP42 0.396 | USP46 0.00295 | USP47 0.00631 | USP48 0.132 | USP5 0.372 | USP54 0.657 | USP7 -0.046 | USP8 0.129 | USP9X -0.078 | UniProt O00487 0.0665
